Screens: PubChem, several laboratories
sEH inh: soluble epoxide hydrolase (human) inhibition | P34913 | AID 707 | actives 0.34% (n = 91,000) | inhibition, % at 2 µM | recombinant human sEH enzymatic activity assay; in the data active = inhibition above about 80%
Target sequence (P34913 whole entry, looked up): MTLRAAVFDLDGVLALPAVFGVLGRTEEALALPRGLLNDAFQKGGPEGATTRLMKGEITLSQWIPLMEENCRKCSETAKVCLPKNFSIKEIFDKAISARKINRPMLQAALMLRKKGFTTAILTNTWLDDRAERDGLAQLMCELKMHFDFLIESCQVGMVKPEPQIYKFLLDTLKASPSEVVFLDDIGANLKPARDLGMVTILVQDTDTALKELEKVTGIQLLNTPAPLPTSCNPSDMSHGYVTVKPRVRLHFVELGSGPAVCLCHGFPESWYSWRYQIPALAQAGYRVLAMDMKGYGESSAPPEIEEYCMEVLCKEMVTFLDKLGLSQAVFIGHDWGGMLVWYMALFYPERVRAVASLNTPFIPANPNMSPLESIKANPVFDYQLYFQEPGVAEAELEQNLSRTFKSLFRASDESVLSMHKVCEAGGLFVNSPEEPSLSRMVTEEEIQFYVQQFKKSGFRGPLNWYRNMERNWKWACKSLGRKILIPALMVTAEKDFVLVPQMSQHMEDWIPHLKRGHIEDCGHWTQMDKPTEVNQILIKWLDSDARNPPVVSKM
BAP1 block: human BAP1 deubiquitinase inhibition. recombinant BAP1, Ub-AMC hydrolysis fluorescence kinetic; stronger effect = lower value. calls only at 20 µM. actives 0.48% (n = 72,000);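 active = activity remaining at or below 50% of control, provided the compound also passes the data quality filters; inactive = the rest, including low values that fail the filters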;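 note: 100% = DMSO wells rate and 0% = substrate alone blank rate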
sEH act: activators of human soluble epoxide hydrolase; P34913; purified human sEH enzymatic activity, activator screen; activation, % at 2 µM; actives 0.04% (n = 91,000); AID 717; in the data active = activation above about 37%
PLAP act: activators of human placental alkaline phosphatase; actives 1.2% (n = 96,000); activation fold at 20 µM; P05187; purified PLAP enzyme, luminescent substrate read-out; stronger effect = higher value; in the data active = activation fold above about 2
Active calls of the source: *; i = inactive; nt = not tested or not shown. A selection: hits, their analogues and other compounds. The true share with any hit is near 1.3%.

SMILES | sEH inh | BAP1 block | sEH act | PLAP act
CCn1c(C(=O)N2CCCC(C(=O)NCCCc3ccccc3)C2)cc2sccc21 (stereo not given) | 94* | i | -94 | nt
COc1cccc(N2C(=O)CC(NCc3ccc(S(N)(=O)=O)cc3)C2=O)c1 (stereo not given) | nt | i | nt | nt
O=C(CN1C(=O)C2C3C=CC(C3)C2C1=O)Nc1nc(SCc2ccc(Cl)cc2)n[nH]1 (stereo not given) | -15 | i | 13 | 2.3*
CCOc1cc(C(=O)Nc2cc(Cl)ccc2C)cc(OCC)c1OCC | nt | i | nt | nt
CCc1nnc(NC(=O)c2ccc(S(=O)(=O)N3CCCc4ccccc43)cc2)o1 | 2 | nt | -2 | 2.1*
Cc1noc(C)c1S(=O)(=O)N1CCCC(C(=O)NCCC2=CCCCC2)C1 (stereo not given) | 71 | i | -70 | 0.9
Cc1ccc(C(=O)NCc2n[nH]c(=S)n2-c2cccc(Cl)c2)cc1C | nt | i | nt | nt
Cc1csc(NC(=O)CCN2C(=O)c3ccccc3S2(=O)=O)n1 | 2 | i | 0 | 1
CCOC(=O)c1[nH]c(=O)[nH]c1CSCCO | 3 | nt | -4 | 0.9
COc1ccc(C(=O)Nc2nnc(N=Cc3ccc(Br)s3)s2)cc1 | nt | i | nt | nt
CCc1ccc(NC(=O)CNC(=O)c2cn(-c3ccccc3OC)c(=O)c3ccccc23)cc1 | 3 | nt | 0 | 2.2*
COC(=O)c1cc(-c2ccc(OC)c(OC)c2)n[nH]1 | 6 | i | -5 | 1.8
COc1cc(C(c2c(C)[nH][nH]c2=O)c2c(C)[nH][nH]c2=O)ccc1OC(=O)c1cccc([N+](=O)[O-])c1 | 6 | nt | -5 | 1.2
COc1ccc(-c2cc(-c3cc(F)ccc3O)[nH]n2)cc1OC | 5 | i | -5 | 1.2
CCCOc1cccc(/C=N/NC(=O)c2csc(C)c2C)c1 | 86* | nt | -86 | 1.1
COc1ccc(CNC(=O)CCCCCn2c(SCC#N)nc3cc4c(cc3c2=O)OCO4)cc1 | nt | i | nt | 2.1*
O=C(NCCNC(=O)c1cccs1)c1ccco1 | 8 | i | -6 | 0.8
Cc1occc1C(=O)NNC(=S)Nc1cccc([N+](=O)[O-])c1 | -21 | nt | 19 | 2*
COC(=O)c1cc(CSc2nc3ccccc3[nH]2)oc1C | 10 | nt | -10 | 2.3*
Nc1nc(SCC(=O)C23CC4CC(CC(C4)C2)C3)n[nH]1 | 15 | i | -14 | 2.1*
CCc1cccc(Nc2cc(C)nc3ncnn23)c1 | nt | i | nt | nt
COc1cc(C(=O)Oc2ccccc2/C=N/NC(=O)c2ccc(C)cc2)cc(OC)c1OC | -15 | nt | 18 | 1
CCOc1ccc(-c2[nH]ncc2Oc2ccccc2OC)c(O)c1 | 18 | i | -18 | nt
CCc1cc2c(NCCO)ncnc2s1 | 8 | i | -8 | 1
O=C(Nc1ccc(N2CCN(C(=O)c3ccco3)CC2)cc1)C(c1ccccc1)c1ccccc1 | 18 | nt | -19 | 2.5*
SMILES | sEH inh | BAP1 block | sEH act | PLAP act
Cc1cccc(Cc2cnc(NC(=O)c3cccc([N+](=O)[O-])c3)s2)c1 | nt | i | nt | nt
Cc1cc(Nc2cccc(Cl)c2)n2ncnc2n1 | nt | i | nt | nt
Cc1cc(C)c2c(n1)nn1c(NCCCn3ccnc3)cc(C)nc21 | nt | nt | nt | 2.5*
CCC(C)N=CC1=C(O)C(C(=O)OC)C(C)(C)CC1=O (stereo not given) | -3 | nt | 9 | nt
CSc1nnc(-c2sc3cc(C(F)(F)F)cnc3c2-c2ccccc2)n1C | -8 | nt | 8 | 2*
Cc1ccc(O)c(-c2cc(-c3ccccc3F)[nH]n2)c1 | 10 | nt | -10 | 0.9
CC(C)(C)C1CCc2c(sc3c2C(=O)NC(c2cccc(Cl)c2)N3)C1 (stereo not given) | nt | i | nt | nt
COc1ccc(-c2nnc(Nc3nc4c(OC)cccc4s3)o2)cc1 | -12 | nt | 8 | 2.3*
CC(=O)Nc1nc(SCCCc2ccccc2)n[nH]1 | -5 | i | 4 | 2.4*
COc1cc(C2NC(=S)NC(C)=C2C(=O)Nc2ccccc2)ccc1OCc1ccccc1 (stereo not given) | nt | i | nt | nt
CCOC(=O)c1sc(NC(=O)c2ccc(C)s2)cc1C | 87* | nt | -86 | 0.9
Cc1ccc([N+](=O)[O-])cc1NC(=O)c1cccc(C(=O)Nc2cc([N+](=O)[O-])ccc2C)n1 | nt | i | nt | nt
COc1ccc(-c2n[nH]c(C)c2-c2cc(OC)ccc2O)cc1 | -10 | nt | 8 | 2*
O=C(Nc1cccnc1)C1CC(c2ccccc2O)=NO1 (stereo not given) | -5 | nt | 7 | 2*
Cc1noc(/C=C/N(C)C)c1S(=O)(=O)N1CCCC(C(=O)NCCC2=CCCCC2)C1 (stereo not given) | 88* | i | -88 | nt
CCOc1ccc2c(c1)C(C)=CC(C)(C)N2C(=O)C(C)N1C(=O)c2ccccc2C1=O (stereo not given) | nt | i | nt | nt
Cc1ccc(-n2ncc3c(NCc4ccccn4)ncnc32)c(C)c1 | -3 | i | 2 | 2*
CCOc1ccc(N2COc3ccc4ccccc4c3C2)cc1 | nt | i | nt | nt
COC(=O)c1sc2nc(CSc3nc4ccc(C)cc4[nH]3)[nH]c(=O)c2c1C | -5 | nt | -1 | 2*
Cc1ccc2nc(SCC(=O)N(CC(C)C)c3c(N)n(CC(C)C)c(=O)[nH]c3=O)[nH]c2c1 | -1 | nt | 1 | 2.3*
CCOc1ccc(CC(=O)O)cc1 | nt | i | nt | nt
Cc1ccc(-c2cc(C(=O)Nc3c(C)n(C)n(-c4ccccc4)c3=O)[nH]n2)c(O)c1 | -2 | i | 3 | 1.4
Cc1noc(C)c1C(=O)Nc1ccc(F)c(F)c1 | -16 | nt | 14 | 1
O=[N+]([O-])c1ccc(-c2nc3ccccc3nc2-c2ccccc2)cc1 | nt | i | nt | nt
CCOc1ccc(N2C(=O)C(N3C(=O)c4ccccc4C3=O)C2c2ccc(N(C)C)cc2)cc1 (stereo not given) | nt | i | nt | nt
SMILES | sEH inh | BAP1 block | sEH act | PLAP act
Cc1ccc(-n2nc3ccc(NC(=O)c4ccc([N+](=O)[O-])cc4Cl)cc3n2)cc1Cl | nt | i | nt | nt
O=C(Nc1nnc(-c2cccs2)o1)c1cccc(C(F)(F)F)c1 | nt | i | nt | 2.1*
Cc1ccc(O)c(Sc2cc(C)ccc2O)c1 | 2 | i | 2 | 2.5*
N#Cc1cccc(N=c2oc3ccc(Br)cc3cc2C(=O)Nc2ccccc2)c1 | nt | i | nt | nt
O=C(NNC(=O)c1cccc2ccccc12)c1ccco1 | 10 | nt | -10 | 1.8
COC(=O)c1ccc(NC(=O)CN(C2CCCCC2)S(C)(=O)=O)cc1 | 10 | i | -12 | 2*
Cc1ccc2nc(SCC(=O)NCc3ccco3)[nH]c2c1 | 6 | nt | -4 | 1.1
COc1ccc(C)cc1NC(=S)NNC(=O)c1ccccc1Cl | 1 | nt | -1 | 2.9*
COc1cc(/C=N/Nc2nc3ccccc3o2)cc(OC)c1O | 6 | nt | -6 | 2.3*
Cc1csc(-c2c(C(F)(F)F)oc3cc(O)c(C)cc3c2=O)n1 | nt | i | nt | nt
O=C(CSc1nnc(CCc2nc3ccccc3[nH]2)n1-c1ccccc1)NCc1ccco1 | -21 | i | 21 | 2*
Cc1cc(C)c(-c2cc(C(=O)Nc3c(C)n(C)n(-c4ccccc4)c3=O)[nH]n2)c(O)c1 | -2 | i | 3 | 2.2*
COc1ccccc1NC(=O)CSc1nc2ncccc2[nH]1 | -16 | i | 16 | 1.7
